Measured values: PubChem BioAssay AID1508625 (Wald Lab, School of Medicine, Case Western Reserve …, 2021)

Test: enhancers of NK cell killing of ovarian tumor cells, primary screen, imaging, OVCAR3, primary NK cells, calcein-AM imaging (AID 1508625);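 also: compound given to NK cells 16 h before adding targets at 1.5 to 1 ratio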
Details: OVCAR3 lysis by primary NK cells, at 5 µM; z-score: measured here: robust Z-score, single-point normalisation

Row | SMILES | corrected activity, negative = more killing [%] | z-score
1 | Cc1ccc2c(C)nc(SCc3ccc(Cl)cc3)nc2c1 | -2.17 | -0.674
2 | S=C1CSc2ccccc2N1 | -1.4 | -0.377
3 | O=c1c2cn[nH]c2nc(SCc2ccccc2F)n1-c1ccc(Oc2ccccc2)cc1 | -0.689 | -0.251
4 | COC(=O)c1conc1-c1ccccc1OC | -3.1 | -1.35
5 | COc1ccc(Cl)cc1NC(=O)CSc1nc2c([nH]c3ccccc32)c(=O)n1C | -2.37 | -0.59
6 | CC(=O)C1C(=O)CC(c2ccccc2)CC1=O (configuration not stated) | -5.17 | -2.04
